The whole screen tested about 52,000 sequences, of which about 210 (0.4%) were called active. The entries come from a sample that favours actives as a whole. A number with no mark means an inactive call.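 How the source made its calls: active means gene whose silencing raises cell survival under the drug, median off-target-corrected z-score across its silencing RNAs 2 or more; inactive means the rest.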
test: Resistance to Poly (ADP-Ribose) Polymerase inhibitor: Gene Identification via Genome-wide siRNA Screen; details: mouse BRCA2 R2336H ES cells, olaparib, CellTiter-Glo viability; active compounds read high
Procedure, shortened: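 Genome-wide siRNA screen (3 siRNAs/gene, 20 nM) in mouse ES cells carrying hypomorphic BRCA2 R2336H; olaparib 500 nM added 48 h post-transfection, CellTiter-Glo viability 72 h later. Normalized to plate-median negative control; MAD z-scores, gene median, seed-adjusted.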

Sequence	z-score
GGGUUUAAUCAUGAUAGAATT against E130014J05Rik	3.95 (active)
GGCGAAUUAUUGAAAACGUTT against Actr8	3.41 (active)
GACGGUGGGACUCACUGUUTT against Ors6	-0.403
GCAAAGCUGAUGGACUCAATT against 2410018M08Rik	-0.965
GGAGAAGGAGGUGAUAAUGTT against Sart1	0.088
GGGAAUUGCUCACCUCCAUTT against Klre1	-0.871
GCCUGUUCCGCCAUUCAUGTT against Fliih	-1.13
GCACUAGUUCUCAAUUUAATT against Antxr1	0.317
GCUUGUCUCACACAGCUCUTT against Olfr401	-0.379
GGAAUCCAUGCAGAAAUAATT against Pcdhga6	1.54
GGAAAAGACGGGAGAUUUGTT against Mbldc1	0.0178
CGUAUCAAACAGGAAAUGGTT against Arid5b	1.02
CCUGUUUACAAGGAAUUGATT against Itgb1	0.411
GGAUGUCAGCUGGUGGUUATT against Tmprss6	-0.447
GGCUCAUCAAAGGAAGAAATT against Araf1	1.44 (active)
CCCAGAGGUUCCCGUCAAUTT against Hmgb3	1.9 (active)
GCAGCUGGCUGCUUUCACATT against AV028368	-0.955
GGAAGAACUUUAAAAAUGCTT against Mic2l1	0.477
GGCACCUAAAUUCUUGAAUTT against Hspb6	-0.361
GGUCAAAAGAAACAGGUGUTT against 2310047I15Rik	0.438
GCCUCACAACUCUUACACCTT against Ptprc	0.888
GGAUUUUUCUUUUGAGCGATT against Figf	-0.866
CCUUGGGACUGACUGUAAGTT against A230072I16Rik	2.25
GGACAUUCGUGGUUCCAUCTT against 4833412N02Rik	0.546
CCAAAUACGACUUACGAAATT against Ncam2	0.897
GGAUGAAAAAUACUGGUGUTT against Ugt8	3.17

Sequence	z-score
GGAUGAUGAGAGAAACAAATT against Jak1	2.1 (active)
GGAGAAGAAGAAAAGAACATT against Pom121	-3.12
GGGUGCUUAAUAAACAUAATT against Slc22a8	1.12
GGAUCUUGAAGACCAAAAATT against 9030409G11Rik	-0.527
GCAAGAAGUAAUCAACUUUTT against Rqcd1	2 (active)
GCUGAACUAUAACUUGAAATT against Stat1	0.735
GGCCUUGGGAAGGAAAGAGTT against Mospd1	-1.74
GGGACAUACAUAUCCUCCUTT against 1300013D05Rik	1.31
GCAGCUCCAAAUCCUGUUCTT against Asb16	-1.78 (active)
CCGUCUAUACAUCUUUCCATT against D630005B22Rik	-1.51
GGUACCUGUUUGUUUUACATT against Epb4.1l4b	5.02
GCAACAUUAGGAUUUAUAGTT against 1110032E23Rik	-0.366
GGUCUUAGAAGAUUUUUCUTT against Adam21	2.43 (active)
GGCAAGAGAAUUCAGAUCUTT against Slc5a1	2.6
GGAGGUCGCUUCCUAUUACTT against Tat	1.26 (active)
GCUUGUGAUCGACUCUGCATT against Centb5	0.0161
GGGUCCCUAAGCAUGUUCCTT against Slfn10	1.48
GAGUCCCUUGGCAGCUCAUTT against Klra8	-0.753
CCUGAAAAAAUUUAUCGCCTT against Rnf3	-0.169
CCAGUUGGAAAUAUGACGATT against 2510002A14Rik	0.99
GCUUCCUCUACAUCCUGCUTT against Kcnk15	2.57 (active)
GCCAUUUACAUUCCCAGGGTT against Gm741	0.238
GCUUCUAAUUGGAGAUUGCTT against Ngfrap1	1.44
GCUUACAUCCAAGCCGUCUTT against 4931440B09Rik	1.71
GGAAAGAAAAAAGAUGGUCTT against Riok1	-1.05
CCAUGGAGAAUCAUGACAGTT against Slfn1	0.281

Sequence	z-score
GGGUAUCUUCUGGAAAACATT against Angptl4	0.203
CCCUCCAAGAUAGAAGCGGTT against 2610021K21Rik	0.124
CGUACUCUAUGAGGUGCCATT against Rab6ip1	0.703
CCACCAGACUCAUAUUAACTT against LOC433501	-0.496
GGCUAUGCAGCAUAUUAUATT against Ndufa1	-0.819
GGACCUAUUUCUCUGCUCCTT against E330026B02Rik	-0.251
GCUCUGCUAGUCAACUGCATT against Nrip2	0.681
GCACUUGGGUAAAAAACUCTT against Bcorl1	0.555
GGUGAUAACUCCCUAGUAGTT against Rai12	-1.43
GGAGGAAGAAACAGAACCATT against A930021G21Rik	-2.36
GCCUAAAAAAUCUCUGUGATT against Zswim3	-1.39
GGAAGAUUUUUCAAAGGAUTT against Itgb6	2.51 (active)
CGCAGAAGCUAAUAAACAGTT against Psmb6	-1.52
GGCCUAUCUUCCCAGGAAATT against Mapk1	1.76 (active)
CCAUCUACGUGGGACACAATT against Atp11a	-1.41
GGAAGAAAUAGAUGAGAAUTT against Tnmd	0.737
GGGACCAAGCAGGUAAAAATT against Kif3a	4.17 (active)
GGCUCCUUAAAGAUAUGUUTT against Nsmaf	0.332
GAGCCUUCUAAGUCUGCACTT against Hist1h2bb	0.996
GGAAGAAAUGGACCAGCUGTT against Brp16	-1.27
CCUAUGCUAUGUAGUUUAATT against Adam21	0.555 (active)
GGACCAACAUAACCUCUACTT against BC037432	0.0137
GGACCUAGAGGAAGUGAAATT against Apoa1	2.05 (active)
GGGACACAAUUCUUUGAAATT against G630009D10Rik	0.375
GCUGACCCAGCUAUGUACUTT against 4930519N13Rik	-0.26
GCUUAAGGACGCAUUGAAATT against Pthlh	-0.0187

Sequence	z-score
AUGUGAUAGUGCCCAGCCUTT against Olfr884	1.48
GGUAGAGGUUAAGACGAUCTT against C330023D02Rik	-0.997
GGUCGGUGUUUUAUCUGCUTT against BC019537	-1.19
GGGAAAAAUAUCAGUUAUGTT against Khdrbs1	1.08 (active)
GGAGCAACAGCCAAAUACCTT against 1700001F22Rik	0.124
CCACUUUUAAAGGAAUGUGTT against Ncoa1	-0.0128
GGCUGAGAUCUGAAAUUGATT against Krt2-5	0.59
CCAACAAUCCGUAUCGACCTT against 4930425N13Rik	-0.139
GGGCAUAGAGUCUCAAACUTT against Ptger1	0.492
CGAUAAACUGGAUACCACUTT against A430083B19Rik	-0.3
GGAGGAGAGGUACAAACGGTT against Cxxc1	-1.2
GGAAUGCCGGAUUGCUCACTT against BC008163	1.25
GGCAAAAGUGGUUAUUGAATT against Itga6	3.02 (active)
GGCCUUGAGGCUAUUCAUGTT against Stk16	0.0229
GGAAGACCUGAUUGGAAAATT against Trpm1	0.553
GGAAAUAUGAUCCAUCCUGTT against Zfp282	1.65
GGAGAUGGUUGGAUCAUUCTT against D10Ertd610e	0.642
GGCAGUGGCUUGGAUAAAUTT against 5730457F11Rik	2.83 (active)
GGCACAGAAAUUAUGUUCUTT against 1810012H11Rik	-0.685
GGAAUUGUACAAAUGACCUTT against Adam29	-0.0465 (active)
GGGAGAGUCAAAAAAAGAUTT against Khdrbs1	2.83 (active)
GGAUGGUCAUAAGGAUCAATT against Gpr128	2.66 (active)
GGUCUACGAGUUUAUUGCUTT against Phc1	0.722
GGUGCAGCCACGAAAACAUTT against Lmln	1.57
GCCUGGAUUCAGAAGCUACTT against Ugt1a1	0.72
GCUACAAGCGAUAUAUUCCTT against Jak1	2.92 (active)

Reference: PubChem BioAssay AID1347423 (Functional Genomics Laboratory (NCATS/FGL), 2020)
